Bioassay records as filed in PubChem BioAssay.
Compounds with a hit are over-represented: about 3.5% of the library has one in this group of screens.
FBW7 activator – human FBW7 E3 ligase activation, primary screen. AlphaScreen FBW7–phospho-cyclin E peptide binding, activator screen. normalized activity (activation), % at 26.1 µM. 650,000 compounds, 0.13% hits. AID 1259310; in the data active = normalized activity above about 1.9%;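 also: purified mutant Fbw7 with reduced substrate affinity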
Target sequence (Q969H0 whole entry, looked up): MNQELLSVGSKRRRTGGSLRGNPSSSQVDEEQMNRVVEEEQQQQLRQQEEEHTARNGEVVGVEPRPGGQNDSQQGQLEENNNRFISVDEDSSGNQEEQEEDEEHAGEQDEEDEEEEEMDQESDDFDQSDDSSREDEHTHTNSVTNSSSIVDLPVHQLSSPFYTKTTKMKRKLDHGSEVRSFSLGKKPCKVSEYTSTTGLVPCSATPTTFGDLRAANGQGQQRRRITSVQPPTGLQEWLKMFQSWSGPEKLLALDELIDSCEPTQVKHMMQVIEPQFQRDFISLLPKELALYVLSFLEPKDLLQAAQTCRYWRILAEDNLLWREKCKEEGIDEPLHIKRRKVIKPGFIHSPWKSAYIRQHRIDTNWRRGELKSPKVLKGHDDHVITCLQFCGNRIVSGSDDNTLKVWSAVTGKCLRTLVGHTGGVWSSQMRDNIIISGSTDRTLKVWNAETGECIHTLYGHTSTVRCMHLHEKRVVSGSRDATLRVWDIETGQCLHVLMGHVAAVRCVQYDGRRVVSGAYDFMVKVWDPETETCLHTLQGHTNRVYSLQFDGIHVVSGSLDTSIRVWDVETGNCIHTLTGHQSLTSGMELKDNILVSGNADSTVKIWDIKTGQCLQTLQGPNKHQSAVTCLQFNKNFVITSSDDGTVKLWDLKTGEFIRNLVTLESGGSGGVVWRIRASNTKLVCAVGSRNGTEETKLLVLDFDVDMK
MITF inh – blocks human microphthalmia-associated transcription factor. O75030. AlphaScreen MITF homodimerization, bead proximity signal. inhibition, % at 2.6 µM. 650,000 compounds, 0.91% hits; in the data active = inhibition above about 50%;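 also: 0% = vehicle wells with protein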
GPR151 activ – activators of human GPR151 | Q8TDV0 | PathHunter beta-arrestin GPR151 cells, luminescence | activation, % at 11.2 µM | 650,000 compounds, 1% hits; in the data active = activation above about 4.9%;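 also: 0% = median of compound wells and 100% = cells with positive control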
TEAD-YAP inh – TEAD-YAP interaction inhibition; 640,000 compounds, 1.4% hits; inhibition, % at 9.12 µM; AID 1259422; HEK-TIYL cells, TEAD-Gal4/YAP UAS-luciferase luminescence; in the data active = inhibition above about 32%;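 also: 0% = median of test compound wells and 100% = reference inhibitor wells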
An asterisk follows results filed as active.

SMILES	FBW7 activator	MITF inh	GPR151 activ	TEAD-YAP inh
CC1(c2csc(Nc3ccccc3Cl)n2)CCC(=O)O1 (configuration not stated)	0	11	-2	35*
O=c1c(O[C@@H]2OC([C@H](O)CO)[C@H](O)[C@H]2O)c(-c2ccc(O)c(O)c2)oc2cc(O)cc(O)c12 (some centres not stated)	0	84*	1	-7
c1ccc(-c2cnc(N3CCC4(CC3)OCCO4)nc2)cc1	0	2	-11	70*
O=c1[nH]c2ccc(Br)cc2[nH]c1=O	0	1	1	3
CCCCNS(=O)(=O)c1cc2c3c(c1)CC(=O)N3CCC2	1	6	0	7
CCN1/C(=C/c2ccc3ccccc3[n+]2CC)Sc2c1ccc1ccccc21	0	43	1	87*
CN(C)S(=O)(=O)Nc1ccc(OCc2ccccc2)cc1	1.9*	12	-1	-23
COc1ccc([N+](=O)[O-])cc1CSc1nnc(N2C(=O)c3ccccc3C2=O)s1	0	6	1	2
CCOC(=O)c1cccc(NC(=O)CCc2c(C)nc3nc(C)nn3c2C)c1	0	-1	0	-5
O=C(CSc1nnc2sc3ccccc3n12)c1ccc(F)cc1	2.1*	-4	-1	-38
CCOC(=O)c1cccc(NC(=O)/C(C#N)=C/c2ccc(OC)cc2)c1	0	13	1	1
O=C1c2ccccc2-c2c(Nc3ccccc3)c(=O)[nH]c3cccc1c23	0	7	0	49*
N=C1C(c2nc(-c3ccc(Cl)cc3)cs2)=C(O)CN1c1ccc(C(=O)O)cc1	0	-1	1	2
Cc1ccc(S(=O)(=O)/N=C2/C=C(Sc3ncn[nH]3)C(=O)c3ccccc32)cc1	0	-6	-1	98*
Cc1nonc1C(=O)N/N=C/c1ccc(O)cc1O	-1	82*	-8	4
Cc1[nH]c2ccccc2c1C(=O)CCl	2.3*	18	-2	5
O=C(NCc1cccs1)c1ccc(N2CC3CC(C2)c2cccc(=O)n2C3)c(NC(=O)c2ccc(Br)o2)c1 (configuration not stated)	0	-4	0	-10
CN(C)c1ccc(Nc2ncnc3ccc(Br)cc23)cc1	0	-1	1	34*
Nc1ccc(Oc2cccc(Oc3ccc(N)cc3)c2)cc1	0	6	0	52*
COc1ccc(C2CC(=O)c3c([nH]c(C(=O)OCCSC)c3C)C2)cc1OC (configuration not stated)	0	18	2	44*
C=CCNC(=O)/C=C/c1ccc([N+](=O)[O-])cc1	0	-2	-1	-26
O=C(Nc1ccc2c(c1)CN(C(=O)c1cscn1)CC2)c1ccc(C(F)(F)F)cc1	0	2	1	4
O=C1Cc2ccccc2N1C1CCN(CC(O)COc2ccccc2)CC1 (configuration not stated)	0	1	1	36*
OCCCNc1ccc2ncc(-c3ccc(F)c(Cl)c3)n2n1	0	-11	2	-3
CCN1CCCC1CNCc1c(C(=O)N2CCOCC2)nc2ccccn12 (configuration not stated)	0	13	0	6
SMILES	FBW7 activator	MITF inh	GPR151 activ	TEAD-YAP inh
O=S(=O)(Nc1cccc(N2CCC(NCCc3ccco3)CC2)c1)c1ccc(F)cc1	1	61*	1	-9
CCCCC(=O)Nc1ccccc1-c1nnn(CC(=O)Nc2ccccc2)n1	0	-5	1	-3
CCOC(=O)c1c(-c2cccs2)csc1NC(=O)C#Cc1ccccc1	0	-12	-1	-3
O=C(NCCCc1ccccc1)c1cc(S(=O)(=O)N2CCCCC2)c[nH]1	0	7	0	-6
COc1cccc(OC)c1OC(=O)c1ccc(Cl)c([N+](=O)[O-])c1	0	10	-1	-1
O=C(Nc1ccc(Oc2ccccc2)cc1)c1ccc(F)c(S(=O)(=O)NCc2ccc(F)cc2)c1	0	20	-1	42*
CCSc1nc2ccc(NC(=O)CSc3nnc(-c4ccccc4)n3-c3ccccc3)cc2s1	0	4	2	6
COc1ccc(CN(Cc2ccccn2)S(=O)(=O)c2ccc(F)cc2F)cc1OC	0	4	0	5
O=C(NC(Cc1ccccc1)C(=O)O)c1ccccc1[N+](=O)[O-] (configuration not stated)	1	8	-1	-8
COc1ccc(OCCCC(=O)NCc2ccccc2)cc1	0	17	-1	-6
CC(=O)NC(=S)NNC(=O)c1ccccc1OCc1ccccc1	-1	0	-2	63*
CCC(C)(C(=O)NC1CCCC1)N(Cc1ccco1)C(=O)CNC(C)=O (configuration not stated)	0	3	0	3
Clc1ccccc1CSc1nn2cnnc2s1	0	-4	0	55*
Cc1oc(-c2ccc(Cl)cc2)nc1CN1CCCC(C(=O)NCc2cccnc2)C1 (configuration not stated)	1	12	-1	46*
c1cn(-c2ccc(Nc3nc(NCCN4CCOCC4)c4ncn(C5CCCCC5)c4n3)cc2)cn1	0	8	0	47*
CCOC(=O)c1sc2nc(SCC(=O)NCc3ccccc3)n(Cc3ccco3)c(=O)c2c1C	1	6	0	-3
O=C(O)c1cccc(NC(=O)c2ccc(-c3ccccc3)cc2)c1	0	-4	3	41*
CCn1c(NC(=O)c2cc(C(C)(C)C)nn2C)nc2ccccc21	0	42	1	-3
N#Cc1c(NC(=O)Cc2ccccc2)sc2c1CCC2	0	4	2	-20
CCN(CC)c1ccc(/C=N/NC(=O)c2nnn(-c3nonc3N)c2COC)c(O)c1	0	-7	0	37*
CCN(C(=O)CCl)c1cccc2ccccc12	0	-10	3	67*
CCC(=O)N1CCCc2ccc(NS(=O)(=O)c3ccc(OC)c(F)c3)cc21	0	10	2	58*
CCCCOC(=O)c1ccc(NC(=O)c2cccc(Cl)c2)cc1	0	-20	-1	0
Cc1cc(-c2nc(Nc3ccc(-n4cnc(N5CCOCC5)n4)cc3)ncc2Cl)no1	-1	11	1	39*
c1ccc(CNc2nc(Nc3ccc4ncccc4c3)nc3c2ncn3-c2ccsc2)cc1	0	2	-2	12
SMILES	FBW7 activator	MITF inh	GPR151 activ	TEAD-YAP inh
Cc1nn(C)cc1CN(C)C(=O)C1CC(Cc2cccc(Cl)c2)=NO1 (configuration not stated)	1	9	-1	-24
COc1cccc2c1N[C@@H](c1ccc(C(=O)O)cc1)[C@H]1CC=C[C@@H]21	-1	63*	0	-4
CCCSc1nnc2c(n1)OC(c1ccc(F)cc1)Nc1ccccc1-2 (configuration not stated)	0	-6	-2	-80
Cc1c(C(=O)N2CCN(Cc3ccccc3)CC2)sc2ncnc(N3CCN(c4ccccn4)CC3)c12	0	-10	3	37*
C=CCn1c(=NC(=O)c2ccccc2[N+](=O)[O-])sc2cc(NC(C)=O)ccc21	0	4	0	49*
CC1(Cc2ccc(Cl)s2)C(=O)Nc2ccc(-c3cccnc3)cc21 (configuration not stated)	0	13	3	33*
CCOC(=O)c1sc(NC(=O)C(C)Sc2nnc(CNC(=O)c3ccc(OC)c(OC)c3)n2C)c(C(=O)OCC)c1C (configuration not stated)	0	-7	1	9
COCCCNC(=O)c1ccc(OC(C)=O)cc1	0	-3	0	4
c1cc(-c2noc(C3CCNCC3)n2)ccn1	0	3	3	3
Cc1nonc1OCCNCc1c(C(=O)N(C)Cc2ccccc2)nc2ccccn12	0	-12	0	-4
